Assay results reported in the supplement of paper PMC10849652.
The full data set covers some 7,900 targets. This sample favours those with a hit. About 0.6% of all pairs of compound and target were hits. Values without a mark were called inactive.

Columns and labels:
Assay in all cases: log2 fold change, soluble protein after heating vs DMSO (PISA); higher = thermal stabilisation; K562 cells, 10 uM, 30 min; active = over 0.2 and 3.5 SD of the protein, either way, in both replicates (recomputed)
[1] = compound: CS(=O)(=O)c1ccc(-c2cnc(N)c(C(=O)Nc3ccccc3)n2)cc1
Procedure, shortened: (§1)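 Thermal stability values are relative to control samples and come from duplicates. They are expressed as log2 fold changes. For measurement, K562 cells (2×10^6 cells/mL) received 10 μM compound for 30 min, and aliquots were heated for 3 min over 48°C-58°C, pooled, and extracted at 4°C in PBS with 0.5% NP-40. Soluble protein, the supernatant after 21,000xg for 90 min, was quantified by TMTpro 16plex LC-MS/MS with equalised channel sums.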

[2] = compound: C[C@@H](Oc1cc(-c2cnn(C3CCNCC3)c2)cnc1N)c1c(Cl)ccc(F)c1Cl [crizotinib]
Procedure, shortened: as §1

[3] = compound: C[C@@H]1COCCN1C2=NC(=NC(=C2)C3(CC3)S(=O)(=O)C)C4=C5C=CNC5=CC=C4
Procedure, shortened: as §1

[4] = compound: C[C@H](C1=CC=C(C=C1)C(=O)NC2=C3C=CNC3=NC=C2)N
Procedure, shortened: as §1

[5] = compound: C[C@H](Nc1ncnc2nc[nH]c12)c1cc2cccc(Cl)c2c(=O)n1-c1ccccc1 [duvelisib]
Procedure, shortened: as §1

[6] = compound: Cc1cc(Nc2cc(CN3CCOCC3)c3nc(C)c(Cc4ccc(Cl)cc4F)n3n2)n[nH]1 [gandotinib]
Procedure, shortened: as §1

[7] = compound: Cc1cc(Nc2cc(N3CCN(C)CC3)nc(Sc3ccc(NC(=O)C4CC4)cc3)n2)n[nH]1 [tozasertib]
Procedure, shortened: as §1

[8] = compound: Cc1cc(SCc2sc(-c3ccc(C(F)(F)F)cc3)nc2C)ccc1OCC(=O)O
Procedure, shortened: as §1

[9] = compound: Cc1ccc(-n2nc(C(C)(C)C)cc2NC(=O)Nc2ccc(OCCN3CCOCC3)c3ccccc23)cc1 [doramapimod]
Procedure, shortened: as §1

[10] = compound: Cc1ccc(C(=O)N(CCCN)[C@@H](c2nc3cc(Cl)ccc3c(=O)n2Cc2ccccc2)C(C)C)cc1 [ispinesib]
Procedure, shortened: as §1

[11] = compound: Cc1ccc(NC(=O)c2ccc(CN3CC[C@H](N(C)C)C3)c(C(F)(F)F)c2)cc1Nc1nccc(-c2cncnc2)n1 [bafetinib]
Procedure, shortened: as §1

[12] = compound: Cc1cccc(CC(=O)N2CCc3c2ccc(-c2cn(C)c4ncnc(N)c24)c3F)n1
Procedure, shortened: as §1

[13] = compound: Cc1cn(-c2cc(NC(=O)c3ccc(C)c(Nc4nccc(-c5cccnc5)n4)c3)cc(C(F)(F)F)c2)cn1 [nilotinib]
Procedure, shortened: as §1

[14] = compound: Cc1nc(Nc2n[nH]c3c2CN(C(=O)N[C@H](CN(C)C)c2ccccc2)C3(C)C)c2sccc2n1
Procedure, shortened: as §1

[15] = compound: Cc1nc(Nc2ncc(C(=O)Nc3c(C)cccc3Cl)s2)cc(N2CCN(CCO)CC2)n1 [dasatinib]
Procedure, shortened: as §1

[16] = compound: Cc1ncc(-c2ccnc(Nc3ccc(S(C)(=O)=O)cc3)n2)n1C(C)C
Procedure, shortened: as §1

[17] = compound: Cn1cc(-c2ccc3c(c2)CCN3C(=O)Cc2cccc(C(F)(F)F)c2)c2c(N)ncnc21
Procedure, shortened: as §1

[18] = compound: Cn1cc(-c2ccc3nnc(C(F)(F)c4ccc5ncccc5c4)n3n2)cn1
Procedure, shortened: as §1

[19] = compound: Cn1cncc1[C@@](N)(c1ccc(Cl)cc1)c1ccc2c(c1)c(-c1cccc(Cl)c1)cc(=O)n2C [tipifarnib]
Procedure, shortened: as §1

[20] = compound: FC(F)(F)c1ccc(/C=C/c2nc(COc3ccc(CCCCn4ccnn4)cc3)co2)cc1 [mubritinib]
Procedure, shortened: as §1

Sequence of UniProt O15021 (O15021 whole entry, looked up): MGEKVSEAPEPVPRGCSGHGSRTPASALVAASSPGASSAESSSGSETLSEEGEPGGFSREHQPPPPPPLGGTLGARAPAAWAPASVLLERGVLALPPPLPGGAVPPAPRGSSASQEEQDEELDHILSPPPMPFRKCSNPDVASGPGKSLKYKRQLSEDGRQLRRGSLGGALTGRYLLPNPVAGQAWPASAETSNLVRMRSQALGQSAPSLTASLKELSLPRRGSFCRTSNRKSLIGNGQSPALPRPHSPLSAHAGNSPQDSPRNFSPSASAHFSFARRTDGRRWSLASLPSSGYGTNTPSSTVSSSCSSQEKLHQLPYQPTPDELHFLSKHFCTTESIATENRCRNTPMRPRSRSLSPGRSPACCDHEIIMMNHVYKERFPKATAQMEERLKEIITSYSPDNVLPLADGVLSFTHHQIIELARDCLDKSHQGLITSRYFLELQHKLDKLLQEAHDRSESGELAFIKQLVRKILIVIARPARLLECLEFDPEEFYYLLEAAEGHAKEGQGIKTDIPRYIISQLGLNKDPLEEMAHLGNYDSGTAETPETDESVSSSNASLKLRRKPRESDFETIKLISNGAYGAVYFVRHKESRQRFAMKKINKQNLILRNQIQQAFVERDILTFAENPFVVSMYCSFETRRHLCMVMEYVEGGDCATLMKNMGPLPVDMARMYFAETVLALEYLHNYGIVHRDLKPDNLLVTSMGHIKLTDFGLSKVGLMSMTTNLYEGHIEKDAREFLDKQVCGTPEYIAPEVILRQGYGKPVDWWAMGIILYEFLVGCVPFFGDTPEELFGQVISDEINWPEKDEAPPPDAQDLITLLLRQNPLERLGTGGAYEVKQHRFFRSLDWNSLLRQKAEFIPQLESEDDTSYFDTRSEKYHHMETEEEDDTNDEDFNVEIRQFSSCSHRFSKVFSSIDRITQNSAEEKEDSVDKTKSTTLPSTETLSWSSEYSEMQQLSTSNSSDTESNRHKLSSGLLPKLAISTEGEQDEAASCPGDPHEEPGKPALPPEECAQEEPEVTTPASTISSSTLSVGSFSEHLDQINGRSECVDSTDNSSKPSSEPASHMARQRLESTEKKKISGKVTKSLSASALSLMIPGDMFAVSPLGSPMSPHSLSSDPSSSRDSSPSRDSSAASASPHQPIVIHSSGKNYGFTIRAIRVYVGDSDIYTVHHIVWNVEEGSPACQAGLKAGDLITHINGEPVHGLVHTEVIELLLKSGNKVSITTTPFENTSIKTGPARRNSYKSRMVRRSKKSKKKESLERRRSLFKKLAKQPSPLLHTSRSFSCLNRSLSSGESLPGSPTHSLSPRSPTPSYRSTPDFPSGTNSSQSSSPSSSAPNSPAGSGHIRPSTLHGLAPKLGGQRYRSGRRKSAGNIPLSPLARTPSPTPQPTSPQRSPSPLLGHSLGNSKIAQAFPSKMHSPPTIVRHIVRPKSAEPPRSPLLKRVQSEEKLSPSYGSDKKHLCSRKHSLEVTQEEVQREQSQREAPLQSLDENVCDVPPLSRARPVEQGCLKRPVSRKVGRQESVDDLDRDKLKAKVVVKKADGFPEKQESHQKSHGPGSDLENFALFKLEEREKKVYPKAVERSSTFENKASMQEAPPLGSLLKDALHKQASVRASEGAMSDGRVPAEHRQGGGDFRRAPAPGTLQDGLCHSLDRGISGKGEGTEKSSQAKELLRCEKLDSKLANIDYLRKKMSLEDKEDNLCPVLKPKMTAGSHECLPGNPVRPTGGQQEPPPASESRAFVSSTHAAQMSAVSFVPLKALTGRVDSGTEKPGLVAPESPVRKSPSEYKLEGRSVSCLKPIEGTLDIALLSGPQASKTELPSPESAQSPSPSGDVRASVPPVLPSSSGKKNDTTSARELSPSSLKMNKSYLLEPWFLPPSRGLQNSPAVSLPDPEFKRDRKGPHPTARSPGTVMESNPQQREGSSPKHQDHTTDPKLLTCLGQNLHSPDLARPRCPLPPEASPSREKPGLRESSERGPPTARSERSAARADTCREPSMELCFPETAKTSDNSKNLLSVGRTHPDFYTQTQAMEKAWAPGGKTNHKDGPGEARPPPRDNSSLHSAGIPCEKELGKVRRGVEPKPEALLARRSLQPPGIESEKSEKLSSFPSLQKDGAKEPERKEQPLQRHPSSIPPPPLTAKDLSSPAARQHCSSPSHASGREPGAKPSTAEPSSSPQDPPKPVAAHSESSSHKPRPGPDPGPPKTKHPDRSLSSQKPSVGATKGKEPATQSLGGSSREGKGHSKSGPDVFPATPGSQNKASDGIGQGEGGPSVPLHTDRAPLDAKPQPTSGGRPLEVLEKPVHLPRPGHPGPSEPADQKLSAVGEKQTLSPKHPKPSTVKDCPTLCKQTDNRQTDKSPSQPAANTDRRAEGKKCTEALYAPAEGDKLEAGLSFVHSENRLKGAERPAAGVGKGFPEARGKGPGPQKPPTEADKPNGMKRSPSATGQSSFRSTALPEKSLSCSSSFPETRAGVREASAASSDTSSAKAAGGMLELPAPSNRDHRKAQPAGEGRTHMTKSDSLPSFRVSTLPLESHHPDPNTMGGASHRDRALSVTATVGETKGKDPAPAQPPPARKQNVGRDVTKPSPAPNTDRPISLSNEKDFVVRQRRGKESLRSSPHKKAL
Sequence of UniProt P45983 (P45983 whole entry, looked up): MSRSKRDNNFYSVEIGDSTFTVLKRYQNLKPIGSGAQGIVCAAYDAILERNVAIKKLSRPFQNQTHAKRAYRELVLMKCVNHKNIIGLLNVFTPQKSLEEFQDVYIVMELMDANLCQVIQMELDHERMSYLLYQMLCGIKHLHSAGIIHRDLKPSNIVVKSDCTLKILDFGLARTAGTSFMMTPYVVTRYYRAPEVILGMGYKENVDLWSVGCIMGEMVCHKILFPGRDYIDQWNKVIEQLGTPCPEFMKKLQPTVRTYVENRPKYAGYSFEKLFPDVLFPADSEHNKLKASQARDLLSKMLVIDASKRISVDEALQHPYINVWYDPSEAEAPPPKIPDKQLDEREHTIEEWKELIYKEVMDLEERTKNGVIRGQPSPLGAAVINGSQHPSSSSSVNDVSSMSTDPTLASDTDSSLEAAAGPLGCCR
Sequence of UniProt P27816 (P27816 whole entry, looked up): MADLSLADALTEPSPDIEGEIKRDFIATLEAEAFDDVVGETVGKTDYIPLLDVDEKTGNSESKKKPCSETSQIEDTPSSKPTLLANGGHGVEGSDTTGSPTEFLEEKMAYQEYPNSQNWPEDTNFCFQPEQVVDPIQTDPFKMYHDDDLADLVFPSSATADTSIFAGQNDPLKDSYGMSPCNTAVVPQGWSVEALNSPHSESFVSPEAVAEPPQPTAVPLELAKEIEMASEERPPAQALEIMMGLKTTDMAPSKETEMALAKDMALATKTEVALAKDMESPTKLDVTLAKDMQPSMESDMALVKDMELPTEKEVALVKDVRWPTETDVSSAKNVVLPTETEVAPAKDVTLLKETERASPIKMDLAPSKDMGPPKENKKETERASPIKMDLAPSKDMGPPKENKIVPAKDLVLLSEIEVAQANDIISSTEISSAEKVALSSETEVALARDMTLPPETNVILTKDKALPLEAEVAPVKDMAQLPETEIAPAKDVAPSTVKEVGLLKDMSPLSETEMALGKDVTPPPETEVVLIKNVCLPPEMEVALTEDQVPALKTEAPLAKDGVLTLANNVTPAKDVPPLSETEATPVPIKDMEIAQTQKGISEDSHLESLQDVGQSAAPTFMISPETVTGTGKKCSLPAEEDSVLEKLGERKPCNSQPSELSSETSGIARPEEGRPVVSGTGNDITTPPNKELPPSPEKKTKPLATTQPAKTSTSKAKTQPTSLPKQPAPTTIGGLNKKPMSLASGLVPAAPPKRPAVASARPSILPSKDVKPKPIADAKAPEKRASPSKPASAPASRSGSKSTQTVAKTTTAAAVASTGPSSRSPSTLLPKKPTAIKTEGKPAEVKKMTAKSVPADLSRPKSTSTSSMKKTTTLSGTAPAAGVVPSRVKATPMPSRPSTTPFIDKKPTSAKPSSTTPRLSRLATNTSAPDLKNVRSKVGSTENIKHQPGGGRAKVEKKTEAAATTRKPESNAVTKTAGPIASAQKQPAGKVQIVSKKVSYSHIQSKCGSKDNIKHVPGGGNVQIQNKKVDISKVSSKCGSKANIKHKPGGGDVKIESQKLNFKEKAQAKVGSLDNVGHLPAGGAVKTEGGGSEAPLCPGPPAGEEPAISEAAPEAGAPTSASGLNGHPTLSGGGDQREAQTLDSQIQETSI
Sequence of UniProt O43318 (O43318 whole entry, looked up): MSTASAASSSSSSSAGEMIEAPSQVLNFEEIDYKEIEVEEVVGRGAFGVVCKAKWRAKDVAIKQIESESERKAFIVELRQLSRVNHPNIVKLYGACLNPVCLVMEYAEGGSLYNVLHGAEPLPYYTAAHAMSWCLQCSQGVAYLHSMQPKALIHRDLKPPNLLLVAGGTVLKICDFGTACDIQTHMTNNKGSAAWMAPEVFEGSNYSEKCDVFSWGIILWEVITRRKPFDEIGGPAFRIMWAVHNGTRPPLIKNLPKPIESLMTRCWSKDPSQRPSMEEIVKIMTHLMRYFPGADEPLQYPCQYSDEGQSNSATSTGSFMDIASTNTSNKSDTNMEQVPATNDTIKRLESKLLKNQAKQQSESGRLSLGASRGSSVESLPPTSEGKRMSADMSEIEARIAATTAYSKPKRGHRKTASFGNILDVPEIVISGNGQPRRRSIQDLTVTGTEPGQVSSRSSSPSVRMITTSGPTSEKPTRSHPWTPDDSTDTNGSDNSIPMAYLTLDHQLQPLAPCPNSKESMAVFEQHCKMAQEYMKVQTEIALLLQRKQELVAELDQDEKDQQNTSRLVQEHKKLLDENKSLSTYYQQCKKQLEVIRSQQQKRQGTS

Row | Target | log2 fold change [1] | log2 fold change [2] | log2 fold change [3] | log2 fold change [4] | log2 fold change [5] | log2 fold change [6] | log2 fold change [7] | log2 fold change [8] | log2 fold change [9] | log2 fold change [10] | log2 fold change [11] | log2 fold change [12] | log2 fold change [13] | log2 fold change [14] | log2 fold change [15] | log2 fold change [16] | log2 fold change [17] | log2 fold change [18] | log2 fold change [19] | log2 fold change [20]
1 | MAPK8 isoform 3 (UniProt P45983) | 0.003 | -0.08 | 0.092 | -0.096 | 0.018 | 0.254 | -0.127 | 0.096 | -0.019 | -0.008 | -0.011 | -0.048 | 0.022 | 0.415 (active) | -0.318 | 0.495 (active) | 0.047 | -0.058 | 0.001 | -0.179
2 | MAP4 (UniProt P27816) | -0.004 | 0.012 | -0.025 | -0.035 | -0.03 | 0.006 | -0.023 | -0.051 | 0.008 | -0.014 | 0.008 | 0.005 | 0.008 | 0.008 | 0.049 | -0.01 | -0.033 | -0.029 | 0 | -0.007
3 | KHDRBS1 (UniProt Q07666) | -0.091 | -0.02 | -0.06 | -0.019 | -0.017 | 0.07 | -0.015 | 0.038 | -0.027 | 0.011 | 0.041 | 0.007 | 0.035 | 0.02 | 0.012 | 0.07 | 0.025 | -0.024 | 0.017 | 0.021
4 | MAST4 (UniProt O15021) | -0.041 | -0.188 | 0.064 | -0.114 | 0.091 | -0.301 | -0.03 | 0.053 | -0.088 | 0.007 | -0.029 | 0.034 | -0.073 | -0.757 (active) | -0.112 | -0.004 | 0.131 | 0.09 | -0.087 | -0.003
5 | IRF3 (UniProt Q14653) | -0.146 | 0.007 | 0.056 | -0.027 | 0.067 | -0.068 | 0.039 | 0.053 | -0.038 | 0.022 | 0.033 | 0.023 | 0.066 | -0.191 | -0.1 | -0.04 | 0.106 | 0.005 | -0.023 | 0.039
6 | MAP3K7 (UniProt O43318) | 0.093 | -0.193 | -0.035 | 0.135 | 0.08 | -0.036 | -0.011 | 0.118 | -0.001 | -0.029 | 0.029 | 0.085 | -0.105 | -0.028 | -0.038 | 0.059 | -0.095 | -0.026 | -0.064 | 0.046
7 | LNPEP (UniProt Q9UIQ6) | 0.028 | 0.015 | 0.023 | -0.053 | 0.053 | 0.028 | -0.023 | -0.008 | -0.013 | -0.039 | -0.056 | -0.007 | 0.017 | 0.026 | 0.033 | -0.024 | 0.014 | -0.007 | 0.008 | 0.035
8 | LUZP1 (UniProt Q86V48) | 0.183 | -0.259 | -0.265 | 0.191 | -0.009 | 0.058 | 0.196 | 0.206 | 0.017 | -0.138 | -0.075 | -0.028 | -0.086 | -0.35 | 0.106 | 0.21 | -0.129 | -0.104 | 0.186 | -0.055
9 | MFF (UniProt Q9GZY8) | -0.03 | -0.051 | -0.052 | -0.023 | 0.005 | -0.036 | -0.053 | -0.085 | -0.018 | -0.088 | -0.065 | -0.049 | -0.057 | -0.073 | 0.014 | -0.017 | -0.011 | -0.05 | 0.073 | 0.035
10 | LONP2 (UniProt Q86WA8) | -0.004 | 0.072 | 0.026 | 0.113 | -0.017 | 0.017 | 0.073 | -0.094 | 0.073 | 0.092 | -0.037 | -0.054 | 0.26 | -0.187 | 0.024 | -0.065 | 0.055 | -0.131 | 0.012 | 0.063
11 | KHDC4 (UniProt Q7Z7F0) | 0.045 | -0.091 | 0 | -0.074 | 0.255 | -0.052 | 0.013 | 0.207 | -0.054 | 0.027 | -0.051 | 0.057 | 0.063 | -0.054 | -0.009 | -0.053 | -0.006 | -0.053 | -0.133 | 0.004
12 | IKZF1 (UniProt Q13422) | -0.065 | -0.048 | 0.008 | -0.069 | 0.111 | -0.038 | -0.078 | 0.039 | -0.016 | -0.186 | -0.062 | -0.004 | 0.237 | -0.347 | -0.121 | -0.112 | 0.072 | 0.119 | -0.026 | -0.07
13 | IRF2BPL (UniProt Q9H1B7) | -0.034 | 0.133 | 0.249 | -0.005 | 0.106 | -0.041 | 0.034 | 0.066 | -0.061 | -0.083 | -0.038 | 0.012 | -0.07 | -0.034 | -0.034 | -0.029 | 0.083 | -0.084 | -0.067 | -0.055
14 | IRAK4 (UniProt Q9NWZ3) | 0.034 | -0.025 | 0.003 | 0.046 | -0.01 | -0.107 | 0.061 | 0.104 | -0.047 | -0.05 | -0.047 | 0.236 (active) | -0.089 | -0.047 | -0.143 | -0.01 | 0.011 | 0.035 | -0.116 | -0.031
15 | METTL18 (UniProt O95568) | 0.003 | -0.043 | 0.053 | -0.012 | 0.004 | -0.045 | -0.115 | 0.012 | -0.001 | 0.004 | -0.091 | -0.049 | -0.092 | 0.028 | 0.054 | -0.023 | -0.022 | -0.087 | 0.019 | 0.036
16 | LSS (UniProt P48449) | 0.043 | 0.77 (active) | 0.081 | 0.02 | 0.044 | 0.044 | 0.103 | 0.017 | 0.024 | 0.111 | 0.393 | 0 | -0.046 | 0.047 | 0 | 0.013 | 0.145 | 0 | -0.039 | 0.193
